TGFb inhibitor: TGF-b pathway inhibition; HepG2 CAGA-GFP TGF-b/SMAD3 reporter, GFP fluorescence, 18 h; TGF-beta stimulated, 500 pg/mL final; hit rate 1.2% among 410,000; Potency, µM (titrated, usually from 46.1 µM), for inactives: at the highest dose activity, negative = inhibition, actives largely listed as inhibitors; note: % is set by controls: 0 for no effect and ±100 for the full control effect; nearly all actives have a fitted effect of over 65% in size
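HEPG2 CAGA-GFP cells (1000/well, DMEM with 1% FBS) were pre-incubated 2 h at 37 degrees C, given compound by pin tool, then stimulated with TGF-beta at 500 pg/mL final for 18 h before per-cell GFP fluorescence imaging.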
ATXN2 expr inh: inhibitors of ATXN2 expression; HEK-293 ATXN2-luciferase reporter, luminescence, 24 h; Potency, µM (top dose mostly 57 µM), inactives show at the top dose activity change, negative = inhibition, actives largely listed as inhibitors; hit rate 0.72% among 360,000; note: % is set by controls: 0 for no effect and ±100 for the full control effect; nearly all actives have a fitted effect of over 55% in size
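qHTS (up to 57 uM final) was run with 24 h compound exposure of reporter cells at 37 °C. Each well was multiplexed: SteadyGlo luminescence measured ATXN2-luciferase expression after a fluorogenic Gly-Phe-AFC viability readout (25 uM final).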
HepG2 viability: kills HepG2 cells in TGF-b inhibitor counter-screen; HepG2 CAGA-GFP viability, ATP luminescence, 18 h; Potency, µM (doses to about 46.1 µM), for inactives: at the top dose activity change, negative = cytotoxicity, hits mostly cytotoxic; hit rate 0.76% among 410,000
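HepG2 CAGA-GFP cells (1000/well, DMEM with 1% FBS) received compound, then TGF-beta at 500 pg/mL final, and were incubated 18 hours at 37 degrees C. Viability was read by CellTiter-Glo luminescence. Media-only wells were set as complete cell-killing and DMSO as no toxicity.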
ATXN viability: cell viability loss in ATXN counter-screen; S2 cells (HEK-293 line with an ATXN2-luciferase reporter) viability, CellTiter-Fluor protease fluorescence, 24 h; Potency, µM (titrated, usually from 56.7 µM), hits mostly cytotoxic; hit rate 0.49% among 400,000; AID 651635; note: nearly all actives have a fitted effect of over 40% in size
Starred values were filed as active, the others as inactive; i = inactive; ? = inconclusive; nt = no result shown; [ ] = dose if it differs, or a comment. Most compounds without a hit are left out; they make up all but 2.3% or so of the library. Calls come from the whole dose curve; as a rule, active = well fitted curve in the direction sought with a large enough effect; inconclusive = small, poorly fitted or top-dose-only effect, or another doubt; inactive = no such curve, though single readings can be large; an effect the other way counts as inactive or inconclusive. Potency is the fitted concentration of half-maximal effect.

SMILES	TGFb inhibitor	ATXN2 expr inh	HepG2 viability	ATXN viability
COc1c(Cl)cc2c([nH]c3cnccc32)c1NC(=O)c1cccnc1C	nt	2%	nt	nt
Cc1cc(Sc2nc(N)ncc2[N+](=O)[O-])ncn1	10µM*	-7%[11.3 µM]	-112%	i
CCC1(C2CCN(Cc3c(C)[nH]c4ccccc34)CC2)NC(=O)N(Cc2ccc3c(c2)OCO3)C1=O (stereo not drawn)	nt	nt	nt	i
O=C(Nc1ccccc1N1CCN(C(=O)c2ccccc2)CC1)c1ccc([N+](=O)[O-])o1	11µM*	-27%	-198%	i
CCCCCc1ccc(OCCCC[n+]2cccc(C)c2)c(CCCCC)c1	?	10µM*	-101%	?
O=C(CN1Cc2ccccc2OC(c2ccccc2)C1)NCc1cccnc1 (stereo not drawn)	nt	nt	nt	i
CCCCC[n+]1ccn(C2=C([O-])c3ccccc3C(=O)/C2=N\S(=O)(=O)c2ccc(Br)cc2)c1	1.6µM*	nt	4µM*	i
O=C(c1ccc(F)c(F)c1)N1CCOc2ccc(CN3CCN(Cc4ccccn4)CC3)cc2C1	nt	nt	nt	i
O=C(C#Cc1ccccc1)c1cccc([N+](=O)[O-])c1	?	22µM*	-29%	nt
CCO[C@@H]1OC(C(=O)N2CCN(Cc3ccc4c(c3)OCO4)CC2)=C[C@H](C2CCCCC2)[C@H]1CCCO	?	?	-1%	18µM*
CCOC(=O)N1CCN(/[N+]([O-])=N/Oc2ccc([N+](=O)[O-])cc2[N+](=O)[O-])CC1	?	nt	-19%	nt
CCNc1nc(C#N)nc(NCC)n1	11%	nt	1%	nt
COc1ccccc1C(=O)Nc1nc2ccccc2s1	-21%	?	11µM*	i
Cc1cnc(C)c(-c2cc(F)cc3c2OC(CNC(=O)C2CCOC2)C3)n1 (stereo not drawn)	nt	nt	nt	i
[O-][n+]1onc2c1CCc1c-2nn(-c2ccccc2Cl)[n+]1[O-]	?	28µM*	-37%	?
Cc1ccc(/C=C2/SC(=S)N(CCCC(=O)Nc3ccc(O)cc3)C2=O)cc1	?	2.5µM*	-52%	?
CN(C)C(=O)CCc1ccc2c3c([nH]c2c1)[C@]1(CCC2CCCC2)[C@@H](C(=O)N2CCOCC2)C[C@H](CC(=O)NCc2cccc(C(F)(F)F)c2)C(=O)N1CC3	11µM*	?	-59%	nt
C[C@H](CO)N1C[C@H](C)[C@@H](CN(C)Cc2ccc(C(=O)Nc3ccccc3N)cc2)Oc2c(NC(=O)C3CCCCC3)cccc2C1=O	-25%	?	-22%	20µM*
CC(NC(=O)CCc1nnc(-c2ccc(-c3ccccc3)cc2)o1)c1nc2ccccc2[nH]1 (stereo not drawn)	-24%	3.8µM*	-23%	i
Oc1ccccc1C1CC(c2cccs2)=NC(c2cccc(Br)c2)N1 (stereo not drawn)	20µM*	51%	-61%	i
CC1CCC(C(C)C)C(OC(=O)CSc2nnc(N)s2)C1 (stereo not drawn)	3%	2%	5%	i
S=C1SCN(CC2CC2)CN1CC1CC1	11µM*	?	-10%	i
Cc1cc(N/N=C/c2cccc(Cl)c2)nc(NCc2ccccc2)n1	20µM*	?	10µM*	?
C[C@@H]1CN([C@H](C)CO)C(=O)c2cc(NS(=O)(=O)c3ccc(F)cc3)ccc2O[C@@H]1CN(C)Cc1ccc(Cl)c(Cl)c1	11µM*	?	-100%	?
Cc1ccc(NC(=O)c2ncn(CCCN3CCN(Cc4cccc5ccccc45)CC3)n2)cc1C	?	?	-85%	32µM*
SMILES	TGFb inhibitor	ATXN2 expr inh	HepG2 viability	ATXN viability
C/C(=N\Nc1ccccn1)c1ccc(C(C)C)cc1	13µM*	31%	-36%	i
CC(C)=C[C@H]1C[C@H](C)[C@H]2CC[C@H](C)c3c(O[C@@H]4OC[C@@H](O)[C@H](O)C4O)c(O)c(C)c1c32 (stereo partly drawn)	?	?	22µM*	?
CCOC(=O)c1cc2c(=O)n3ccccc3nc2n(CCCOC)c1=NC(=O)C(C)(C)C	4%	24%	-15%	nt
O=C(COC(=O)c1ccc2ccccc2n1)Nc1cccc(S(=O)(=O)NC2=NCCCCC2)c1	-2%	nt	-75%	i
CN(C)C(=O)[C@@H]1C[C@@H](Sc2nc3ccccc3[nH]2)CN1Cc1ccnc2ccccc12	nt	nt	nt	i
CCOC(=O)c1ccc(OCCN2C[C@H](O)[C@@H](O)[C@H](O)[C@H]2CO)cc1	nt	19%	nt	i
O=C(C[C@H]1C/C=C\C[C@@H](Cc2ccc(F)cc2)C(=O)O[C@H](c2ccccc2)CNC1=O)N[C@@H](CO)Cc1ccccc1	-5%	11%	0%	i
COc1cc(=O)n2c(c1C(=O)NC(C)c1ccco1)CCN(C(=O)c1cccc(C)c1C)CC2 (stereo not drawn)	nt	nt	nt	i
N=c1c2c(-c3ccccc3)c(-c3ccccc3)n(Cc3ccco3)c2ncn1CCO	?	?	-100%	14µM*
CC1CCN(Cc2c(C(=O)N/N=C/c3cc(Cl)ccc3O)nnn2-c2nonc2N)CC1	?	2.2µM*	-9%	i
CCOC(=O)c1cccc(NC(=O)CN2C(=O)CC(C)(C)Sc3ccccc32)c1	-8%	-23%	-21%	28µM*
COc1cc(=O)n2c(c1C(=O)NC(C)c1ccco1)CCN(Cc1cc3ccccc3o1)CC2 (stereo not drawn)	nt	nt	nt	i
CCN1CCCC1CNC(=O)c1cnn(-c2nccc(-c3ccccc3OC)n2)c1-c1ccco1 (stereo not drawn)	nt	nt	nt	i
Cc1ccc(/C=C/C(=O)N2CCN(S(=O)(=O)c3ccc(C)c(C)c3)CC2)o1	10µM*	-19%	-21%	i
CCCN(CCC)CCCNC(=O)Cn1ncc2c3ccccc3n(Cc3ccccc3F)c2c1=O	-16%	?	-22%	14µM*
Cc1ccccc1OCCCCn1c(CCNC(=O)C(C)(C)C)nc2ccccc21	16µM*	?	-86%	?
COC(=O)c1cc(S(N)(=O)=O)ccc1OC	nt	7%	nt	i
COc1cc(/C=C(/C(=O)c2cccs2)c2nc3ccccc3[nH]2)cc(OC)c1O	?	?	13µM*	?
CC(C)COCc1ccc(O)c2ncccc12	10µM*	?	-49%	i
COC(=O)c1cn([C@@H]2C[C@@H](C(=O)Nc3cccc(SC)c3)N(C3CCCC3)C2)nn1	nt	nt	nt	i
COc1ccc(Nc2nnc(-c3ccc(C)c(S(=O)(=O)NCc4nc5ccccc5[nH]4)c3)c3ccccc23)cc1	7.9µM*	?	35%	?
COc1ccc2nc(/N=C\N(C)C)sc2c1	3%	18%	-28%	i
COc1ccc(-n2c(SCC(=O)N3CCCCC3)nc3ccccc3c2=O)cc1	9%	-10%	-7%	?
CN(C)c1ccc(N=Cc2ccnc3ccccc23)cc1	0%	nt	-34%	nt
N#C[C@H]1C[C@H]2C[C@@H]2N1C(=O)[C@@H](N)C12CC3CC(CC(O)(C3)C1)C2	nt	?	nt	i

Assay outcomes (PubChem BioAssay)
